TGFb inhibitor = blocks TGF-b signaling. Potency, µM (titrated, usually from 46.1 µM), for the others: top-dose activity, negative = inhibition, hits mostly inhibitors. 410,000 compounds, 1.2% hits. HepG2 CAGA-GFP TGF-b/SMAD3 reporter, GFP fluorescence, 18 h; TGF-beta stimulated, 500 pg/mL final; further: potency means the concentration at half of the fitted maximal effect; on the % scale 0 is the no-effect control and ±100 the full control effect; nearly all actives have a fitted effect of over 65% in size
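First, reporter cells (HEPG2 CAGA-GFP) rested 2 h at 37 degrees C. Next, compounds were pinned in and TGF-beta added to 500 pg/mL final. After 18 h, GFP was imaged per cell and summed per well.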
HepG2 tox = counter-screen for TGF-b inhibitors: cytotoxicity in HepG2 cells | HepG2 CAGA-GFP viability, ATP luminescence, 18 h | Potency, µM (doses to about 46.1 µM), for the others: at the highest dose activity change, negative = cytotoxicity, actives largely listed as cytotoxic | 410,000 compounds, 0.76% hits | AID 588856; further: potency means the concentration at half of the fitted maximal effect
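HepG2 CAGA-GFP cells (1000/well, DMEM with 1% FBS) received compound, then TGF-beta at 500 pg/mL final, and were incubated 18 hours at 37 degrees C. Viability was read by CellTiter-Glo luminescence. Media-only wells were set as complete cell-killing and DMSO as no toxicity.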
DT40 TDP1 CPT = DT40-hTDP1 cell growth loss with CPT. chicken DT40 Tdp1-/-;hTDP1 cells + 20 nM CPT, ATP luminescence, 48 h. 420,000 compounds, 12% hits. AID 686979. Potency, µM (highest dose often 46.2 µM), for the others: at the highest dose activity change, negative = growth inhibition, most hits filed as inhibitors; further: potency means the concentration at half of the fitted maximal effect; on the % scale 0 is the no-effect control and ±100 the full control effect; nearly all actives have a fitted effect of over 55% in size
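Chicken DT40 Tdp1-/- cells complemented with human TDP1, 400 cells/well, exposed to compounds plus 20 nM camptothecin for at least 48 h at 37 C; viability read as ATP content by CellTiter-Glo luminescence.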
TDP1 inh = inhibitors of human tyrosyl-DNA phosphodiesterase TDP1. Q9NUW8. Potency, µM (highest dose often 130 µM), inactives show top-dose activity change, negative = inhibition, usual class: inhibitors. recombinant TDP1, AlphaScreen DNA substrate cleavage. 350,000 compounds, 0.28% hits; further: potency means the concentration at half of the fitted maximal effect; on the % scale 0 is the no-effect control and ±100 the full control effect; nearly all actives have a fitted effect of over 40% in size
Target sequence (Q9NUW8 whole entry, looked up): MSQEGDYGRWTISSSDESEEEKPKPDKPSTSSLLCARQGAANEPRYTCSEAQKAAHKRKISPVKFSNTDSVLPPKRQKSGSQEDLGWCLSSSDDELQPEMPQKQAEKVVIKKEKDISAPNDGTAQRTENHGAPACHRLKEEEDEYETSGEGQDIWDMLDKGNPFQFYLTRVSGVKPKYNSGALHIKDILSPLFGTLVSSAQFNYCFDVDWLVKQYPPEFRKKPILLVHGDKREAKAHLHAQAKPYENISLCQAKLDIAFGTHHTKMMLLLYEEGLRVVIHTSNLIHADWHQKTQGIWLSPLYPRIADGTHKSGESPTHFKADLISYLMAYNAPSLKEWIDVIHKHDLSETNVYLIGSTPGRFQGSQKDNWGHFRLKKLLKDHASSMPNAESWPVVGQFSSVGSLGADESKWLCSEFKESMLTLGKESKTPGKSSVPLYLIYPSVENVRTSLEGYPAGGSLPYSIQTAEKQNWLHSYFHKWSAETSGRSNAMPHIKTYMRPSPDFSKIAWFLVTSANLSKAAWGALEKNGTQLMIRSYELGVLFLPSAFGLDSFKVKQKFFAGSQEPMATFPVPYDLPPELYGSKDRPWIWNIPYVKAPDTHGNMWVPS
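Recombinant E. coli-expressed Tdp1 (1 nM) preincubated with compound 15 min at RT, then 5'-biotin/3'-phosphotyrosine-FITC DNA substrate (15 nM) added for 5 min. AlphaScreen beads (10 ug/ml) added, 10 min RT; tyrosine-FITC cleavage read as signal loss.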
DT40 TDP1 no CPT = qHTS for Inhibitors of human tyrosyl-DNA phosphodiesterase 1 (TDP1): qHTS in cells in absence of CPT | 420,000 compounds, 15% hits | DT40 Tdp1-/- hTDP1 cells, no CPT, ATP luminescence, 48 h | Potency, µM (series often up to 46.2 µM), inactives show at the highest dose activity change, negative = growth inhibition, actives largely listed as inhibitors; further: potency means the concentration at half of the fitted maximal effect; on the % scale 0 is the no-effect control and ±100 the full control effect; nearly all actives have a fitted effect of over 55% in size
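Growth of hTDP1-complemented DT40 Tdp1-knockout cells is measured by ATP luminescence after at least 48 hr compound exposure at 37 °C, with DMSO substituting for the 20 nM CPT used in the parallel screen.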
IL1B secr inh = inflammasome signaling inhibition, IL-1 beta readout. THP-1 LPS/ATP IL-1B secretion, AlphaLISA, 16 h; active compounds read low. activity change, % at 57.5 µM. 360,000 compounds, 4.7% hits; in the data active means activity change below about -50%; inconclusive means mostly about -30% to -49%; further: on the % scale 0 is the no-effect control and ±100 the full control effect
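Secreted IL-1B measured by AlphaLISA bead assay after 16 h compound exposure of THP-1 cells; compounds (final up to 57.5 uM) added 1 h before LPS (250 ng/mL) and ATP (1.25 mM) stimulation; lower signal means less secretion.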
The depositor's hits bear a star; ? = inconclusive; · = no result given; [ ] = dose if it differs, or a comment. Sampled rows, rich in hits. Any-hit rate of the full collection: about 18%. Unless noted, the call rests on the fitted dose curve; in most records, active means well fitted curve in the direction sought with a large enough effect; inconclusive means small, poorly fitted or top-dose-only effect, or another doubt; inactive means no such curve, though single readings can be large; an effect the other way counts as inactive or inconclusive.

SMILES | TGFb inhibitor | HepG2 tox | DT40 TDP1 CPT | TDP1 inh | DT40 TDP1 no CPT | IL1B secr inh
CSCCC(NC(=O)c1ccco1)C(=O)N1CCN(C(c2ccccc2)c2ccccc2)CC1 (stereo not drawn) | -9% | 0% | 23µM* | 1% | 16µM* | ?
O=C(NC(=S)Nc1cc(C(F)(F)F)ccc1N1CCOCC1)c1sc2ccccc2c1Cl | 0% | 4% | ? | 1% | -25% | 64
CCC(c1nnc(SC(C)C(=O)NC2CC2)n1-c1ccc(OC)cc1)N(C)C (stereo not drawn) | 2% | 3% | -15% | 2% | 0% | 2
COC(=O)c1cc(NC(=O)c2sc3ncn(Cc4cccc(F)c4)c(=O)c3c2C)cc(C(=O)OC)c1 | -1% | 7% | -27% | 2% | ? | ·
C=CCn1c(=O)c(C(=O)Nc2ccc(C)cc2)c(O)c2ccccc21 | 0% | -10% | 18µM* | · | 12µM* | 38
COc1ccc(N2CC(C(=O)N3CCN(Cc4ccc5c(c4)OCO5)CC3)CC2=O)cc1 (stereo not drawn) | 1% | 0% | 12% | · | ? | 29
Cc1c(Cl)cccc1NC(=O)CSc1nc(=O)n(Cc2cccnc2)c2c1CCC2 | -5% | -8% | -20% | 8% | -11% | ·
O=C(/C=C/c1cccc([N+](=O)[O-])c1)NCCSCc1ccc(Cl)cc1Cl | 13µM* | -26% | 29µM* | 5% | 23µM* | -75*
CC(C(Sc1ccccc1N)c1ccccc1)[N+](=O)[O-] (stereo not drawn) | ? | -70% | 3.7µM* | 7% | 3.7µM* | -85*
O=C1C=C(c2ccccc2C(F)(F)F)C[C@@H](c2ccc3c(c2)OCO3)C1 | ? | -8% | ? | -2% | 18µM* | -13
CCn1c(SC(C)C(=O)Nc2ccc3c(c2)OCCO3)nnc1C1CC1 (stereo not drawn) | -6% | -15% | 1% | 0% | 27% | 22
Cc1[nH]c2ccc(C(=O)N3CCN(c4cccc(Cl)c4)CC3)cc2c1C | ? | -22% | 6.5µM* | 10% | 6.5µM* | 0
CCOC(=O)c1ccccc1NC(=O)N(C(C)C)C1CCN(C(C)=O)CC1 | -4% | -6% | 15µM* | 0% | 15µM* | ·
Cn1c(/C(C#N)=C(\O)c2cc(Cl)sc2Cl)nc2ccccc21 | ? | -32% | 18µM* | 5% | ? | 39
COc1cccc(N2CCN(c3ncnc4c3c(-c3ccccc3)cn4-c3ccc(F)cc3)CC2)c1 | 1% | -4% | ? | 5% | ? | ·
FC(F)(F)C(F)(F)C(F)(F)c1nc2ccccc2[nH]1 | -8% | -35% | -24% | · | -5% | ·
CCOC(=O)C1CCN(Cc2cn3c(-c4ccc(OC)cc4)nnc3s2)CC1 | 4% | -2% | 21µM* | 7% | ? | ·
O=C(C[C@@H]1C/C=C\C[C@H](NC(=O)OCC2c3ccccc3-c3ccccc32)C(=O)OC[C@@H]2CCCN2C1=O)N[C@@H](CO)Cc1ccccc1 | -7% | -11% | 18µM* | -11% | 18µM* | 15
Cn1cc(S(=O)(=O)N2CCCCC2)cc1C(=O)NCc1ccc(Cl)cc1 | ? | 0% | 18µM* | -7% | ? | ·
Cc1ccc(C(=O)Nc2ccc(Nc3ccccc3)cc2)cc1C | ? | -4% | 21µM* | · | 21µM* | -69*
CN1CCN(C(=O)Cn2ncc3c4ccccc4n(Cc4ccc(Cl)cc4)c3c2=O)CC1 | -16% | -35% | 23µM* | 5% | 10µM* | ·
COc1ccc(NC(=O)N(C)C[C@H]2Oc3ccc(NC(=O)c4ccncc4)cc3C(=O)N([C@H](C)CO)C[C@@H]2C)cc1 | -8% | 0% | -8% | 1% | -27% | 13
Cc1ccc(C(=O)NCCNC(=O)Cc2ccccc2)cn1 | 0% | 1% | 6% | 13% | 11% | 20
CC(C)NC(=O)C1(C)CCN1C/C=C/c1ccccc1 (stereo not drawn) | 14% | 0% | ? | · | ? | 21
c1ccc2c3c([nH]c2c1)[C@@H]1[C@H]2CC[C@H]([C@H]4CCCN[C@H]42)N1CC3 | · | · | · | 13%[21 µM] | · | ·
SMILES | TGFb inhibitor | HepG2 tox | DT40 TDP1 CPT | TDP1 inh | DT40 TDP1 no CPT | IL1B secr inh
COc1ccc2c(CC(=O)Nc3ccc(OC)nc3)coc2c1 | 14% | 0% | -3% | 4% | ? | 10
CSc1ccc(S(=O)(=O)NC2CC2)cc1 | 0% | 3% | -23% | · | -6% | 1
O=C(CCN1CCOCC1)Nc1cc(C(=O)Nc2ccc(Cl)cc2)ccc1N1CC2CC(C1)c1cccc(=O)n1C2 (stereo not drawn) | -18% | -16% | ? | 4% | -26% | -63*
C/C(=N\NC(=O)CCCNc1ccc(C)cc1)c1ccccn1 | 5% | 2% | 5.8µM* | 8% | 5.2µM* | 12
CCC(Sc1nncn2c1cc1sccc12)C(=O)Nc1cccc(OC)c1 (stereo not drawn) | ? | -30% | ? | 0% | 23µM* | ·
Cc1cccc(C)c1NC(=O)C(c1ccccc1)n1c(=O)c(-c2ccccc2)nc2ccccc21 (stereo not drawn) | · | · | ? | · | 16µM* | -24
CCC(Sc1nc2ncccc2[nH]1)C(=O)Nc1cccc(OC)c1 (stereo not drawn) | -13% | -4% | ? | 10% | ? | ·
CC(C)N(Cc1ccccc1)C(=O)CN1C(=O)CSc2ccc(S(=O)(=O)N3CCCC3)cc21 | 0% | -14% | 12µM* | 3% | -82% | ·
COc1cccc(OC)c1OCCCOc1ccc([N+](=O)[O-])cc1Cl | -9% | -9% | ? | 3% | ? | ?
CC1=C(C(=O)N2CCN(c3cccc(Cl)c3)CC2)C2(CCCCC2)OC1=O | ? | -21% | ? | 2% | 21µM* | ·
CN(Cc1ccc(F)cc1)C(=O)C(Cc1ccccc1)NC(=O)c1ccccc1 (stereo not drawn) | -22% | -16% | ? | · | 18µM* | -18
Cc1noc(C)c1NC(=O)Nc1ccc2c(c1)C(=O)N([C@H](C)CO)C[C@H](C)[C@@H](CN(C)C(=O)Nc1ccc3c(c1)OCO3)O2 | -2% | 0% | 11% | 1% | 16% | 19
CCOc1ccccc1N1CCN(C(=O)c2cn(CC3CCCCC3)nn2)CC1 | 4% | 12% | ? | 4% | ? | 4
COc1ccc2[nH]cc(CCNc3ncnc4ccc(-c5ccc6c(c5)OCO6)cc34)c2c1 | · | · | ? | · | 16µM* | ·

High-throughput results: PubChem, National Center for Advancing Translational Sciences (NCATS)
